# Hit rate of the full screen: of about 210,000 compounds, about 1,300 (0.62%) were called active. This is one part of a sample in which actives are shown more often than they occur. A number with no mark means an inactive call.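 The calls were made as follows: active = inhibition of 40% or more; inactive = the rest.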
# Target: Kallikrein-5 (Homo sapiens) (UniProt Q9Y337)
# Assay: inhibition of kallikrein 5 (hK5) activity – biochemical, 1536-well, primary screen (AID 873);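 also: 0% = enzyme controls without compound and 100% = no-enzyme blanks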
# Details: recombinant hK5, fluorogenic AMC substrate cleavage; at 5 µM; active compounds read high
# Kallikrein-5 (Homo sapiens), sequence (Q9Y337 67-293 limits assumed): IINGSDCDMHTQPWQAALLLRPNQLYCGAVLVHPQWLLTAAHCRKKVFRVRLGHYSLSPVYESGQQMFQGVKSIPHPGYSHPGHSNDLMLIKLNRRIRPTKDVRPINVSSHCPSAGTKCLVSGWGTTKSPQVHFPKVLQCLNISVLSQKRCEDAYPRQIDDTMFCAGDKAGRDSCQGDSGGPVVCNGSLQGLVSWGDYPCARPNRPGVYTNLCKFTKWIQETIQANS
row,SMILES,inhibition
1,O=c1[nH]c(=O)n(Cc2ccccc2)c(O)c1/C=N/Nc1c(F)c(F)c(F)c(F)c1F,3.18%
2,CC(C)c1ccc(-n2c(O)c(/C=N/N3CCOCC3)c(=O)[nH]c2=S)cc1,-2.01%
3,CC(C)n1c(=O)c(C=Nc2ccc(Br)cc2)c(O)n(Cc2ccco2)c1=O,115% (active)
4,O=C(O)COc1ccccc1/C=C1\C(=O)NC(=O)N(CCC2=CCCCC2)C1=O,0.1%
5,CN(C)CC1Oc2ccccc2OC1(O)c1ccccc1 (stereo not given),-2.65%

# Reference: PubChem BioAssay AID873 (PCMD, 2007)
